Measurements published in the supplement of paper PMC6279402.
Structures can show the parent of a compound that is named as a salt. ± gives the standard deviation of the averaged measurements.

Tested on: A549
Assay: relative viability (normalised to negative control = 1, bortezomib = 0) (fraction); higher = less cytotoxic
Conditions: inflammatory serum-free RHB-A with cytokines + LPS; 5 d + 24 h CellTiter-Blue; compound 300 nM; GSK126 pretreatment: none (vehicle)

First: COc1cc(Nc2ncc(F)c(Nc3ccc4c(n3)NC(=O)C(C)(C)O4)n2)cc(OC)c1OC [R406(free base); R406]
Second: COc1cc(Nc2ncc(F)c(Nc3ccc4c(n3)N(COP(=O)(O)O)C(=O)C(C)(C)O4)n2)cc(OC)c1OC
The relative viability of the first is higher: 1.22 ± 0.087 for the first, 0.983 ± 0.067 for the second.

`Cc1ccc(Nc2nccc(N(C)c3ccc4c(C)n(C)nc4c3)n2)cc1S(N)(=O)=O` [Pazopanib Hydrochloride] and `Cc1cn(-c2cc(NC(=O)c3ccc(C)c(Nc4nccc(-c5cccnc5)n4)c3)cc(C(F)(F)F)c2)cn1` [Nilotinib] are within error of each other in relative viability: 1.09 ± 0.12 for the first, 1.07 ± 0.069 for the second.

First: CO[C@H]1C(=O)[C@]2(C)[C@@H](OC)C[C@H]3OC[C@@]3(OC(C)=O)[C@H]2[C@H](OC(=O)c2ccccc2)[C@]2(O)C[C@H](OC(=O)[C@H](O)[C@@H](NC(=O)OC(C)(C)C)c3ccccc3)C(C)=C1C2(C)C [Cabazitaxel]
Second: CC[C@]1(O)C[C@H]2CN(CCc3c([nH]c4ccccc34)[C@@](C(=O)OC)(c3cc4c(cc3OC)N(C=O)[C@H]3[C@@](O)(C(=O)OC)[C@H](OC(C)=O)[C@]5(CC)C=CCN6CC[C@]43[C@@H]65)C2)C1 [Vincristine sulfate]
The relative viability of the first is higher: 0.421 ± 0.077 for the first, 0.303 ± 0.014 for the second.

`CC/C(=C(\c1ccccc1)c1ccc(OCCN(C)C)cc1)c1ccccc1` [Tamoxifen citrate] and `CCC[C@H](NC(=O)/C(C#N)=C/c1cccc(Br)n1)c1ccccc1` are within error of each other in relative viability: 0.972 ± 0.024 for the first, 1.04 ± 0.065 for the second.

Compared with `CC(C)n1nc(-c2cc3cc(O)ccc3[nH]2)c2c(N)ncnc21`, `Cc1cccc(-c2[nH]c(C(C)(C)C)nc2-c2ccc3nccnc3c2)n1` is higher in relative viability: 0.431 ± 0.043 for the first, 0.887 ± 0.067 for the second.

`O=C(O)C(=O)O.[NH-][C@@H]1CCCC[C@H]1[NH-].[Pt+2]` [Oxaliplatin] and `Cc1nc(NC(=O)N2CCC[C@H]2C(N)=O)sc1-c1csc(C(C)(C)C)n1` are within error of each other in relative viability: 0.796 ± 0.037 for the first, 0.784 ± 0.059 for the second.

`CCOc1ccn(-c2ccc(F)cc2)c(=O)c1C(=O)Nc1ccc(Oc2ccnc(N)c2Cl)c(F)c1` and `COc1cc2nccc(Oc3ccc(NC(=O)C4(C(=O)Nc5ccc(F)cc5)CC4)cc3)c2cc1OC` [XL184; Cabozantinib] are within error of each other in relative viability: 1.08 ± 0.16 for the first, 0.974 ± 0.014 for the second.

Going from `CC[C@@]1(O)C(=O)OCc2c1cc1n(c2=O)Cc2cc3c(CN(C)C)c(O)ccc3nc2-1` [Topotecan HCl; Topotecan hydrochloride] to `Cn1c(=O)c(F)c(Nc2ccc(I)cc2F)c2c(=O)n(C[C@@H](O)CO)cnc21`, the relative viability falls from 0.221 ± 0.038 to 0.0397 ± 0.0058.

Compared with `CS(=O)(=O)OCCCCOS(C)(=O)=O` [Busulfan], `CC[C@@H]1C(=O)N(C)c2cnc(Nc3ccc(C(=O)NC4CCC(N5CCN(CC6CC6)CC5)CC4)cc3OC)nc2N1C(C)C` (some centres not stated) [BI6727 (Volasertib)] is lower in relative viability: 0.893 ± 0.024 for the first, 0.249 ± 0.097 for the second.

First: Cn1cnc2c(F)c(Nc3ccc(Br)cc3Cl)c(C(=O)NOCCO)cc21 [AZD6244(Selumetinib)]
Second: O=C(NOCC(O)CO)c1cc(Br)c(F)c(F)c1Nc1ccc(I)cc1F (configuration not stated)
The relative viability of the first is higher: 0.34 ± 0.022 for the first, 0.276 ± 0.0045 for the second.

`Nc1nc(Cl)nc2c1ncn2[C@H]1C[C@H](O)[C@@H](CO)O1` [Cladribine] and `Nc1ccn([C@@H]2O[C@H](CO)[C@@H](O)C2(F)F)c(=O)n1` [Gemcitabine hydrochloride; Gemcitabine HCl] are within error of each other in relative viability: 0.305 ± 0.075 for the first, 0.19 ± 0.087 for the second.

`Nc1ncnc2c1c(-c1cccc(OCc3ccccc3)c1)cn2C1CC(CN2CCCC2)C1` (configuration not stated) and `COc1cc(N2CCC(N3CCN(C)CC3)CC2)ccc1Nc1ncc(Cl)c(Nc2ccccc2S(=O)(=O)C(C)C)n1` are within error of each other in relative viability: 0.333 ± 0.059 for the first, 0.259 ± 0.028 for the second.

Compared with `Cc1c(NC(=O)OC[C@@H]2COCCN2)cn2ncnc(Nc3ccc4c(cnn4Cc4cccc(F)c4)c3)c12`, `CC(=O)Nc1cccc(-n2c(=O)n(C3CC3)c(=O)c3c(Nc4ccc(I)cc4F)n(C)c(=O)c(C)c32)c1` is lower in relative viability: 0.621 ± 0.052 for the first, 0.0354 ± 0.0045 for the second.

`Oc1ncnc2[nH]ncc12` [Allopurinol] and `OCCn1cc(-c2cnc3nnn(Cc4ccc5ncccc5c4)c3n2)cn1` are within error of each other in relative viability: 0.974 ± 0.066 for the first, 0.9557 ± 0.0093 for the second.

Compared with `COc1c2occc2cc2ccc(=O)oc12` [Methoxsalen], `COc1cc2/c(=N/c3ccc(Br)cc3F)nc[nH]c2cc1OCC1CCN(C)CC1` [Vandetanib] is lower in relative viability: 0.906 ± 0.057 for the first, 0.705 ± 0.044 for the second.

First: CO[C@H]1C[C@@H]2CC[C@@H](C)[C@@](O)(O2)C(=O)C(=O)N2CCCC[C@H]2C(=O)O[C@H]([C@H](C)C[C@@H]2CC[C@@H](O)[C@H](OC)C2)CC(=O)[C@H](C)/C=C(\C)[C@@H](O)[C@@H](OC)C(=O)[C@H](C)C[C@H](C)/C=C/C=C/C=C/1C [Sirolimus; RAPAMYCIN; Rapamycin(Sirolimus); Rapamycin]
Second: C/C=C1\NC(=O)[C@H]2CSSCC/C=C/[C@H](CC(=O)N[C@H](C(C)C)C(=O)N2)OC(=O)[C@H](C(C)C)NC1=O [Depsipeptide]
The relative viability of the first is higher: 0.558 ± 0.07 for the first, -0.00514 ± 0.00076 for the second.

Going from `C#CCC(Cc1cnc2nc(N)nc(N)c2n1)c1ccc(C(=O)N[C@@H](CCC(=O)O)C(=O)O)cc1` (some centres not stated) [pralatrexate] to `N#CC(=C(/N)Sc1ccccc1N)/C(C#N)=C(/N)Sc1ccccc1N`, the relative viability falls from 0.896 ± 0.06 to 0.684 ± 0.12.

First: C[C@]12CC[C@H](O)CC1=CC[C@@H]1[C@@H]2CC[C@]2(C)C(c3cccnc3)=CC[C@@H]12 [Abiraterone]
Second: C=CC(=O)Nc1cccc(Sc2nc(Nc3ccc(N4CCN(C)CC4)cc3)ncc2Cl)c1
The relative viability of the first is higher: 1.03 ± 0.098 for the first, 0.477 ± 0.083 for the second.

`Oc1ccc(-c2nc(-c3ccc(F)cc3)c(-c3ccncc3)[nH]2)cc1` gave a relative viability of 1.17 ± 0.19.
